# Compound activity deposited in PubChem BioAssay by National Center for Advancing Translational Sciences (NCATS).
# Pf growth 96h: inhibits malaria parasite growth, 96 h; hit rate 6.9% among 320,000; P. falciparum luciferase reporter growth, 96 h; AID 504834; Potency, µM (titrated, usually from 28.7 µM), without a hit: top-dose activity change, negative = inhibition, hits mostly inhibitors; also: potency is read from the fitted curve at half-maximal effect; % is scaled to controls: 0 for no effect and ±100 for the full control effect
#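 P. falciparum expressing integrated firefly luciferase grown in erythrocytes (2% hematocrit, 0.05% parasitemia final) with compounds for 96 hours at 37 C, 5% CO2. Growth inhibition read as loss of luminescence after adding luciferase detection reagent.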
# Cycloheximide cs: counter-screen for Shiga toxin inhibitors: cycloheximide protein synthesis inhibition; cell reporter, cycloheximide protein synthesis inhibition counterscreen; max response, %; hit rate 12% among 300,000; in the data active = max response mostly above about 13%, no sharp cut-off; inactive = mostly below about 14%; also: read at 38.3 µM for the half of the compounds with a filed dose; 0% is about no effect
# Pf growth 48h: inhibits P. falciparum growth in the first generation, 48 h. P. falciparum luciferase growth in erythrocytes, 48 h. Potency, µM (top dose mostly 28.7 µM), inactives show at the highest dose activity change, negative = inhibition, actives largely listed as inhibitors. hit rate 5.9% among 310,000. AID 504832; also: potency is read from the fitted curve at half-maximal effect; % is scaled to controls: 0 for no effect and ±100 for the full control effect
#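 Here the parasites carry a stable luciferase gene and grow inside erythrocytes in Albumax-based RPMI medium with compound for one erythrocytic cycle. Activity is scored as loss of luminescent signal.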
# Shiga toxin inh: Shiga toxin inhibition; Vero cells, Shiga toxin protein synthesis inhibition reporter; inhibition, % at 38.7 µM; hit rate 9.2% among 290,000; AID 2315; in the data active = inhibition mostly above about 28%, no sharp cut-off; inactive = mostly below about 43%; also: 0% is about no effect
# Marburg entry inh: blocks Marburg virus binding to or entry into cells | hit rate 1.8% among 300,000 | Marburg virus pseudotyped entry inhibition, cell reporter | Potency, µM (top dose mostly 37.8 µM), for inactives: top-dose activity change, negative = inhibition, usual class: inhibitors | AID 540276; calls by dose curve; tested in HEK293 cells; also: potency is read from the fitted curve at half-maximal effect; % is scaled to controls: 0 for no effect and ±100 for the full control effect
# Lassa entry inh: Lassa virus entry inhibition; hit rate 1.2% among 300,000; Lassa virus pseudotype entry inhibition, cell reporter; Potency, µM (top dose mostly 37.9 µM), inactives show at the highest dose activity change, negative = inhibition, actives largely listed as inhibitors; AID 540256; calls by dose curve; tested in HEK293 cells; also: potency is read from the fitted curve at half-maximal effect; % is scaled to controls: 0 for no effect and ±100 for the full control effect; nearly all actives have a fitted effect of over 50% in size
# Active calls of the source: *; ? = inconclusive; nt = no result given; ! = not active in a repeat; [ ] = dose if it differs, or a comment. The list is not random: actives were taken first. Their share in the collection is about 19%. Unless noted, calls follow the shape of the dose curve; as a rule, active = well fitted inhibition curve with a large enough effect; inconclusive = small, poorly fitted or top-dose-only effect, or another doubt; inactive = no such curve, though single readings can be large or run the other way.
SMILES,Pf growth 96h,Cycloheximide cs,Pf growth 48h,Shiga toxin inh,Marburg entry inh,Lassa entry inh
Cc1ccc(OC(=O)CCC(=O)Nc2ccc(C(N)=O)cc2)cc1,nt,nt,nt,nt,?,-21%
Clc1ccc(COC(Cn2ccnc2)c2ccc(Cl)cc2Cl)cc1 (stereo not given),1.9µM*,-3,2.1µM*,-12,-40%,-29%
Cc1cc(N)n(-c2ccc(C)c(C)c2)n1,-31%,27*,52%,62*,11%[46.1 µM],-10%[46.1 µM]
O=C1/C(=C\c2cc3c(cc2Cl)OCO3)N2CCC1CC2,5.9µM*,7,21%,30,?,1%
CC(C)NS(=O)(=O)c1ccc(OCC(=O)N2CCN(Cc3ccc4c(c3)OCO4)CC2)c(Cl)c1,nt,-2,?,-7,?,?
C=CC(=O)NCCCc1cc(C(C)(C)C)c(O)c(C(C)(C)C)c1,0%,-2,12µM*,-6,-25%[46.1 µM],?
COc1ccc(NC(c2ccccc2)P(=O)(Oc2ccccc2)Oc2ccccc2)cc1 (stereo not given),24%,11*,4%,-3,4%,nt
CCN1CCN(C(=O)COc2ccc3c(c2)C(=O)CC2(CCN(C(C)=O)CC2)O3)CC1,8.3µM*,8,nt,34,28%,1%
Cc1cccc2nc(-c3ccco3)c(Nc3ccc4c(c3)OCCO4)n12,?,9,?,20,nt,nt
COC(=O)Nc1nc(-c2ccccc2)c(C(=O)c2ccc(Cl)cc2)s1,nt,-2,-12%,-1,?,?
CCOc1ccc(/C=N/NC(=S)NC2CC3CC2C2C=CCC32)cc1 (stereo not given),0.66µM*,4,4.1µM*,10,4%[46.1 µM],-8%
O=C(COC(=O)c1cccnc1Cl)c1ccc(F)cc1,21%,22*,10%,97*,2%[46.1 µM],?
Cc1ccc(Cn2ccc(NC(=O)c3noc4c3CCCC4)n2)cc1,?,11,31%,20,-4%,-9%
COc1ccccc1NC(=O)CSc1nnc(CNC(=O)COc2ccc(Cl)cc2)o1,nt,4,1%,8,1%,5%
N#Cc1c2c(c(-c3ccccc3Cl)[nH]c1=S)CCCC2,33%,-6,11%,-13,12%[46.1 µM],4%
Cc1cccc(C(=O)OCc2cc(=O)n3nc(-c4cccs4)sc3n2)c1,nt,nt,nt,nt,nt,5%[46.1 µM]
CO/N=C/C(C#N)=C/c1cc(C(=O)c2ccccc2)cn1C,2.9µM*,5,?,-5,?,?
COc1cc(OC)cc(-c2c(C#Cc3ccsc3)c3cc(-c4ccc5[nH]ccc5c4)ccc3n2C)c1,?,nt,?,nt,-4%,nt
Cn1c(CNC(=O)c2ccccc2F)nnc1SCC(=O)Nc1nncs1,0%,-4,18%,-8,0%[46.1 µM],8%
CSc1ccccc1NP1(=O)OCC(C)([N+](=O)[O-])CO1 (stereo not given),nt,nt,nt,nt,7%,-7%
COc1ccc(C(=O)NCC(=O)OCc2ccc(Br)cc2)cc1,?,-1,-2%,-7,12%[46.1 µM],28%[46.1 µM]
O=C(N/N=C/c1ccc(N2CCOCC2)s1)c1ccccc1Cl,?,34*,-30%,109*,0%,12%
COC(=O)Cc1c(C)c2ccc(OC(=O)c3ccco3)cc2oc1=O,-8%,-9,0%,-16,1%,17%
COc1cc([C@H]2Oc3cc([C@H]4Oc5cc(O)cc(O)c5C(=O)[C@@H]4O)ccc3O[C@@H]2CO)ccc1O,?,-2,?,-5,nt,nt
COCCSc1nnc(NC(=O)C2CC(=O)N(C3CCCC3)C2)s1 (stereo not given),10%,-2,-8%,-21,4%[46.1 µM],-1%
SMILES,Pf growth 96h,Cycloheximide cs,Pf growth 48h,Shiga toxin inh,Marburg entry inh,Lassa entry inh
Cc1ccc(/C(O)=C2/C(=O)C(=O)N(CCN3CCOCC3)C2c2cccnc2)cc1 (stereo not given),?,-2,5%,12,1%,1%
COCCn1c(SCC(=O)NCc2cccs2)nnc1-c1ccc(OC)cc1,4%,-4,20%,-8,14%,0%
COCCNC(=O)c1ccc(Cl)c(Cl)c1,nt,-3,3%,-5,-3%,0%
COc1c(N2CCN(C(=S)Nc3ccc(F)cc3)C(C)C2)c(F)cc2c(=O)c(C(=O)O)cn(C3CC3)c12 (stereo not given),?,-2,?,-6,4%,5%
O=[N+]([O-])c1ccccc1S(=O)(=O)NCc1ccc(F)cc1,0%,-2,1%,-8,18%[46.1 µM],10%
CCOC(=O)c1oc2ccccc2c1COC(=O)CNC(=O)c1cc(OC)c(OC)c(OC)c1,5%,nt,-20%,nt,?,-4%
CC(C)c1ccc(NC(=O)c2csnn2)cc1,nt,30*,184%,42*,?,9.2µM*
Cc1cc(=O)oc2c1ccc1oc(/C(=N/O)c3ccccc3)c(C)c12,nt,6,1.7µM*,-2,?,?
O=Cc1ccc(C(=O)OCC(=O)N2CCCC2)cc1,18%,-2,16%,18,16%[46.1 µM],9%
OCCNc1nc(-c2cccnc2)nc2ccccc12,2%,-2,-29%,-7,-25%,15%
Cc1ccc(C)c(OCCC(=O)Nc2cccc(S(=O)(=O)N3CCCCC3)c2)c1,?,nt,12µM*,nt,?,?
O=C(NC1CCCCC1)C(c1ccccn1)N(C(=O)c1csnn1)C1CC1 (stereo not given),7%,8,48%,20,6%[46.1 µM],10%
COc1ccc(CCN(Cc2cc3cccc(C)c3[nH]c2=O)C(=O)NC2CCCCC2)cc1OC,2.9µM*,-5,nt,12,-2%,1%
Nc1c(C(=O)c2ccc(Cl)cc2)oc2ccccc12,123%,32*,50%,65*,-9%,?
CCn1c(COc2ccccc2C)nnc1SCC(=O)OC,?,-3,0%,7,?,-7%
CCN(CC)CCC(=O)NN,55%[5.75 µM],-4,23%,10,?,22%[46.1 µM]
Cc1nn(Cc2ccccc2)c(Cl)c1C(=O)Nc1ccc(OC(F)(F)F)cc1,?,1,-11%,-5,-1%,-22%
CC(C)(C)c1ccc(/C=N/NC(=S)NCc2ccccc2)cc1,0%,-2,?,7,1%,0.26µM*
O=C(NC1CCCC1)c1ccc(CSc2nc3ccncc3n2Cc2ccccc2F)cc1,nt,nt,nt,nt,16%[46.1 µM],nt
Nc1nc(CCl)nc(Nc2ccc3ccccc3c2)n1,13µM*,74*,?,90*,?,4µM*
S=c1[nH]c2ccccc2n1CCOc1ccccc1,?,21*,?,nt,nt,nt
S=C(Nc1ccccn1)c1ccccn1,6.6µM*!,42*,?,71*!,?,?
Cc1oc(-c2cccc(Cl)c2)nc1CN1CCC(C(=O)NCCCN2CCCC2=O)CC1,12µM*,-4,nt,-13,-4%,nt
O=C(NC1CCCCCCC1)c1cccc(S(=O)(=O)N2CCOCC2)c1,-6%,nt,-22%,nt,19%,-18%
